Compound activity: PubChem BioAssay, National Center for Advancing Translational Sciences (NCATS)
The entries come from a sample that favours hits as a whole.
LmPK inhibitor: LmPK (Leishmania mexicana) enzyme inhibition; Q27686; purified LmPK, Kinase-Glo ATP luminescence, 1 h; Potency, µM (doses to about 57.5 µM), most hits filed as inhibitors; 290,000 tested, 0.37% active; AID 1721
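0.1 nM LmPK, 0.5 mM PEP, 0.1 mM ADP; 50 mM imidazole pH 7.2, 7 mM MgCl2, 50 mM KCl; 1 h RT. Kinase-Glo luminescence readout, normalized to no-enzyme (full inhibition) and uninhibited wells.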
Shiga toxin inh: inhibitors of Shiga toxin in Vero cells. Vero cells, Shiga toxin protein synthesis inhibition reporter. inhibition, % at 38.7 µM. 290,000 tested, 9.2% active. AID 2315; in the data active means inhibition mostly above about 28%, no sharp cut-off; inactive means mostly below about 43%
CHX counter: counter-screen hit for Shiga toxin inhibitors, cycloheximide; cell reporter, cycloheximide protein synthesis inhibition counterscreen; max response, %; 300,000 tested, 12% active; in the data active means max response mostly above about 13%, no sharp cut-off; inactive means mostly below about 14%; further: read at 38.3 µM for the half of the compounds with a filed dose
Giardia FBPA inh: Giardia lamblia aldolase inhibition; purified Giardia FBPA; Potency, µM (highest dose often 59.6 µM), hits mostly inhibitors; 290,000 tested, 0.71% active; AID 2451; further: nearly all actives have a fitted effect of over 55% in size
Target sequence (A8B2U2 whole entry, looked up): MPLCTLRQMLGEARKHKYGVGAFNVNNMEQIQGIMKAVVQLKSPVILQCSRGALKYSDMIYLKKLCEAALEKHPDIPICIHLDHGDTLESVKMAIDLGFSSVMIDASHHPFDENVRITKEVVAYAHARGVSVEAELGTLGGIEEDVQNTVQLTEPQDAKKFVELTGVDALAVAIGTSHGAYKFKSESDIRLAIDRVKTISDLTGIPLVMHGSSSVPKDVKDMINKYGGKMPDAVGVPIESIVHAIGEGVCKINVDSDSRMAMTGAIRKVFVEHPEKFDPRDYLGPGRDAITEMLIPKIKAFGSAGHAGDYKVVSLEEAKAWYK
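Giardia FBPA (40 nM reagent) was preincubated 10 min at RT with compound (up to 57.5 uM final), then substrate plus GAPDH/TPI/NAD/arsenate coupling system with diaphorase/resazurin was added; resorufin fluorescence (525/598 nm) was read after 20 min.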
TbPYK inhibitor: inhibitors of Trypanosoma brucei pyruvate kinase. Potency, µM (doses to about 76.8 µM), actives largely listed as inhibitors. TbPYK enzyme, Kinase-Glo Plus ATP luminescence, 45 min. Q57TT1. 410,000 tested, 0.12% active; further: nearly all actives have a fitted effect of over 50% in size
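Glycolytic pyruvate kinase of T. brucei was incubated with substrate, test compound and 130 uM ADP for 45 minutes at room temperature. Luminescent Kinase-Glo Plus signal was measured after 10 minutes.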
RE007 growth inh: less growth of the S. pombe RE007 Vpr strain; S. pombe RE007 Vpr strain, BacTiter-Glo ATP luminescence, 24 h; Potency, µM (top dose mostly 92.2 µM), hits mostly inhibitors; 360,000 tested, 0.21% active; active means well fitted falling curve with a large enough effect; inconclusive means small, poorly fitted or top-dose-only effect; inactive means no such curve, though single readings can be large or run the other way; further: nearly all actives have a fitted effect of over 50% in size
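Fission yeast RE007 carrying one integrated HIV-1 vpr copy, seeded at OD 0.01 in PMG+AL medium with 23 nL pinned compound. Grown 24 h at 30 degrees; viability read by BacTiter-Glo luminescence after 5 min.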
A number is an active result; [ ] = another dose, or the depositor's remark. Unless noted, the call rests on the fitted dose curve; in most records, active means well fitted curve in the direction sought with a large enough effect; inconclusive means small, poorly fitted or top-dose-only effect, or another doubt; inactive means no such curve, though single readings can be large; an effect the other way counts as inactive or inconclusive.

How did O=C(c1ccco1)N1CCN(c2ncccn2)CC1 do in these assays?
LmPK inhibitor: inactive; Shiga toxin inh: inactive; CHX counter: inactive; Giardia FBPA inh: inactive; TbPYK inhibitor: inactive; RE007 growth inh: inactive

How did O=C(Nc1cccc(NC(=O)c2ccccc2F)c1)c1ccccc1 do in these assays?
LmPK inhibitor: inactive; Shiga toxin inh: inactive; CHX counter: inactive; Giardia FBPA inh: inactive; TbPYK inhibitor: inactive; RE007 growth inh: inactive

What do the screens show for `COc1ccc(Br)cc1/C=N/Nc1cccc(C(=O)O)c1`?
LmPK inhibitor: inactive; Shiga toxin inh: inactive; CHX counter: 48.8; Giardia FBPA inh: inactive; TbPYK inhibitor: inactive; RE007 growth inh: inactive

How did O=C(NCCNc1ccccc1[N+](=O)[O-])c1cc(F)c(F)cc1Cl do in these assays?
LmPK inhibitor: inactive; Shiga toxin inh: 154; CHX counter: 50; Giardia FBPA inh: inactive; TbPYK inhibitor: inactive; RE007 growth inh: inactive

Results for O=C(c1cccc(F)c1)N1CCC2(CC1)CCN(c1ccncc1)CC2 ?
Giardia FBPA inh: inactive; TbPYK inhibitor: inactive

Results for CC(C)C(C(=O)O)N1C(=O)/C(=C/c2ccc(Br)cc2)SC1=S (stereo not drawn) ?
Shiga toxin inh: 21; CHX counter: 27; Giardia FBPA inh: inactive

How did Cc1nnc(NC(=O)c2ccc(-c3ccc(Cl)cc3)o2)s1 do in these assays?
TbPYK inhibitor: inactive; RE007 growth inh: inactive

What do the screens show for `Cc1ccc(CNC(=O)CSCc2ccccc2F)cc1`?
LmPK inhibitor: inactive; Shiga toxin inh: inactive; CHX counter: 39; Giardia FBPA inh: inactive; TbPYK inhibitor: inactive; RE007 growth inh: inactive

How did CC(C)n1c(/C=C/c2ccccc2)nc2ccccc21 do in these assays?
LmPK inhibitor: inactive; Shiga toxin inh: 79; CHX counter: 30; Giardia FBPA inh: inactive; TbPYK inhibitor: inactive; RE007 growth inh: inactive

How did COc1ccc(C(=O)NNC(=O)C2(C)CC2(Br)Br)cc1 (stereo not drawn) do in these assays?
LmPK inhibitor: inactive; Shiga toxin inh: 35; CHX counter: 26; Giardia FBPA inh: inactive; TbPYK inhibitor: inactive; RE007 growth inh: inactive

What do the screens show for `CCCCc1cc2c(cn1)=C(OC(=O)C1CCCC1)C(C)(OC(=O)CC)C(=O)C=2` (stereo not drawn)?
LmPK inhibitor: inactive[11.5 µM]; Giardia FBPA inh: inactive[12.9 µM]

How did C/C(=N\Nc1ccccc1)c1cc2ccccc2oc1=O do in these assays?
LmPK inhibitor: inactive; Shiga toxin inh: inactive; CHX counter: inactive; Giardia FBPA inh: inactive; TbPYK inhibitor: inactive; RE007 growth inh: inactive

Results for CCC(=O)N1CCc2cc(S(=O)(=O)NCCC(=O)Nc3ccc(CC)cc3)ccc21 ?
TbPYK inhibitor: inactive

How did Cc1ccccc1-n1c(O)c(/C=C2/C(c3ccccc3)=Nc3ccccc32)c(=O)[nH]c1=O do in these assays?
LmPK inhibitor: inactive; Shiga toxin inh: 86; CHX counter: 54; Giardia FBPA inh: inactive; TbPYK inhibitor: inactive; RE007 growth inh: inconclusive

How did O=C1NC(c2ccccc2Cl)Nc2ccccc21 (stereo not drawn) do in these assays?
LmPK inhibitor: inactive; Shiga toxin inh: inactive; CHX counter: inactive; Giardia FBPA inh: inactive; TbPYK inhibitor: inactive; RE007 growth inh: inactive

Results for Cc1ccc(NC(=O)c2ccc(OC(=O)C(C)Oc3ccc(Cl)cc3C)cc2)cc1 (stereo not drawn) ?
LmPK inhibitor: inactive; Shiga toxin inh: 61; CHX counter: 43; Giardia FBPA inh: inactive; TbPYK inhibitor: inactive; RE007 growth inh: inactive

What do the screens show for `Cc1ccc(-n2c(Cc3ccccc3)n[nH]c2=S)cc1`?
LmPK inhibitor: 7.9µM; Shiga toxin inh: inactive; CHX counter: inactive; Giardia FBPA inh: inactive; TbPYK inhibitor: inconclusive; RE007 growth inh: inactive

How did Cc1ccc(Nc2c3c(nc4ccccc24)CCC3)cc1F do in these assays?
TbPYK inhibitor: inactive

What do the screens show for `CCN1CCN(CCCOc2ccccc2-c2ccccc2)CC1`?
LmPK inhibitor: inactive; Shiga toxin inh: inactive; CHX counter: inactive; Giardia FBPA inh: inconclusive; TbPYK inhibitor: inactive; RE007 growth inh: inconclusive

What do the screens show for `c1ccc(-n2cnnn2)cc1`?
TbPYK inhibitor: inactive

What do the screens show for `O=S(=O)(Nc1cccc(-c2ccc(N3CCCCCC3)nn2)c1)c1ccccc1`?
TbPYK inhibitor: inactive

What do the screens show for `CCOC(=O)COn1c(=O)c(-c2cccs2)[n+]([O-])c2ccccc21`?
LmPK inhibitor: inactive; Shiga toxin inh: inactive; CHX counter: 33; Giardia FBPA inh: inactive; TbPYK inhibitor: inactive; RE007 growth inh: inactive

How did COc1ccccc1CN=c1c([N+](=O)[O-])nn(-c2ccc3c(c2)OCCO3)n1O do in these assays?
LmPK inhibitor: inactive; Shiga toxin inh: 31.5; CHX counter: 62.3; Giardia FBPA inh: inactive; TbPYK inhibitor: inactive; RE007 growth inh: inactive

Results for O=C(O)[C@@H]1CCCNC1 ?
Giardia FBPA inh: inactive

Results for COCCn1c(-c2ccc(OC)cc2)nc2ccccc21 ?
LmPK inhibitor: inactive; Shiga toxin inh: inactive; CHX counter: 15.7; Giardia FBPA inh: inactive; TbPYK inhibitor: inactive; RE007 growth inh: inactive

How did CCCCC1=NN(C(=O)c2cocc2C)C(O)(C(F)(F)F)C1 (stereo not drawn) do in these assays?
LmPK inhibitor: inactive; Shiga toxin inh: 32; CHX counter: 20; Giardia FBPA inh: inactive; TbPYK inhibitor: inactive; RE007 growth inh: inactive

What do the screens show for `Cc1nc2c(-c3ccccc3)c[nH]n2c(=O)c1Cc1ccccc1`?
LmPK inhibitor: inactive[11.5 µM]; Shiga toxin inh: 121; CHX counter: 62; Giardia FBPA inh: inconclusive; TbPYK inhibitor: inactive; RE007 growth inh: inactive

Results for N#C/C(=C\c1cccc([N+](=O)[O-])c1)C(=O)Nc1cccnc1 ?
LmPK inhibitor: inactive; Shiga toxin inh: inactive; CHX counter: inactive; Giardia FBPA inh: inactive; TbPYK inhibitor: inactive; RE007 growth inh: inactive

Results for COCC(=O)n1nc(-c2ccc(C)cc2)nc1NCc1ccc(F)cc1 ?
LmPK inhibitor: inactive; Shiga toxin inh: 86; CHX counter: 12; Giardia FBPA inh: inactive; TbPYK inhibitor: inactive; RE007 growth inh: inactive

Results for COC(=O)CCSCc1cn2cc(Cl)ccc2n1 ?
LmPK inhibitor: inactive; Shiga toxin inh: inactive; CHX counter: 16.0; Giardia FBPA inh: inactive; TbPYK inhibitor: inactive; RE007 growth inh: inactive

Results for C=CCc1c(C)nc2c(-c3ccccc3)cnn2c1N1CCOCC1 ?
LmPK inhibitor: inactive; Shiga toxin inh: 84; CHX counter: 58; Giardia FBPA inh: inactive; TbPYK inhibitor: inactive; RE007 growth inh: inactive

What do the screens show for `O=C(Cn1cnc2ccccc2c1=O)NCCC(=O)Nc1ccc2c(c1)OCO2`?
LmPK inhibitor: inactive; Shiga toxin inh: inactive; CHX counter: inactive; Giardia FBPA inh: inactive; TbPYK inhibitor: inactive; RE007 growth inh: inactive

What do the screens show for `CCOC(=O)Cc1cc(=O)n2[nH]c(-c3ccc(C)cc3)cc2n1`?
LmPK inhibitor: inactive; Shiga toxin inh: inactive; CHX counter: inactive; Giardia FBPA inh: inactive; TbPYK inhibitor: inactive; RE007 growth inh: inactive

How did NNC(=O)c1ccc(OCC2CC(c3ccc(Cl)cc3)=NO2)cc1 (stereo not drawn) do in these assays?
LmPK inhibitor: inactive; Shiga toxin inh: 40; CHX counter: 22; Giardia FBPA inh: inactive; TbPYK inhibitor: inactive; RE007 growth inh: inactive

Results for CCOc1cc(-c2nc(-c3ccc(-c4ccc(OC)cc4)nc3OC)no2)cc(OCC)c1OCC ?
TbPYK inhibitor: inactive

What do the screens show for `O=C(N/N=C/c1cnc2ccccc2n1)c1cccc(F)c1`?
LmPK inhibitor: inactive; Shiga toxin inh: active; CHX counter: 27; Giardia FBPA inh: inactive; TbPYK inhibitor: inactive; RE007 growth inh: inactive
